tim10-1 inh: tim10-1 yeast growth inhibition; S. cerevisiae tim10-1 ts strain growth, BacTiter-Glo, 24 h; inhibition, % at 20 µM; 2.2% of 330,000 active; AID 463190;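 active = inhibition of at least 40%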;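 note: mutant grown at 25 °C; 0% = DMSO wells with yeast and 100% = wells holding no yeast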
TIM10 inh: TIM10 yeast growth inhibition; S. cerevisiae TIM10 strain growth, BacTiter-Glo luminescence, 24 h; inhibition, % at 10 µM; 1.4% of 330,000 active; AID 463195;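 active = inhibition of 40% or more at the single tested concentration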;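 note: wild-type TIM10 isogenic control strain grown at permissive 25 °C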
SKKanGAS inh: inhibitors of SKKanGAS S. pyogenes growth in kanamycin (SK-promoter or general growth effect); 1.3% of 300,000 active; inhibition, % at 7.5 µM; AID 1662; BacTiter-Glo, 6 h;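 active = mean replicate score, as percent of positive control median, at least 50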;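 note: strain carries kanamycin resistance gene driven by streptokinase promoter and grows in 40 µg/ml kanamycin; loss of luminescence reflects streptokinase promoter inhibition or plain growth inhibition; 0% = median of DMSO wells and 100% = positive control at its reference dose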
tim23-1 inh: growth inhibitors of tim23-1 mutant yeast. S. cerevisiae tim23-1 growth, BacTiter-Glo luminescence, 24 h. inhibition, % at 20 µM. 1.3% of 330,000 active. AID 463212;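 active = growth inhibition of the mutant yeast at or above 50%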;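 note: temperature-sensitive mutant grown at 25 °C; plate controls were DMSO-treated mutant yeast for no effect and medium wells lacking yeast for full effect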
NALP3 yeast inh: inhibitors of NALP3 inflammasome in yeast; Yeast reconstituted NLRP3/ASC/caspase-1, beta-gal luminescence, 24 h; inhibition, % at 10 µM; 0.39% of 330,000 active; AID 2825;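 active = inhibition of 50% or more; inactive = inhibition below 50%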;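 note: plate controls were induced DMSO wells for no effect and uninduced yeast grown without galactose for full effect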
tim10-1 conf: tim10-1 yeast growth inhibition, confirmed | inhibition, % at 20 µM | S. cerevisiae tim10-1 ts strain growth, BacTiter-Glo, 24 h | 56% of 7,400 active | shares compounds with tim10-1 inh;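 active = inhibition of yeast growth at or above a set limit in either of two repeat tests at 20 µM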;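 note: tim10-1 mutant grown at permissive 25 °C to find synthetic lethal compounds; 0% = DMSO yeast wells and 100% = medium wells without yeast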
Starred values were filed as active, the others as inactive; . = no result given. Sampled rows, rich in hits. Any-hit rate of the full collection: about 4.6%.

SMILES | tim10-1 inh | TIM10 inh | SKKanGAS inh | tim23-1 inh | NALP3 yeast inh | tim10-1 conf
CCOC(=O)c1c(C)oc2ccc(NS(=O)(=O)c3cccs3)cc12 | 42* | 29 | 2 | 37 | -1 | 21
Cc1ccc(-c2nc(-c3ccccn3)no2)cc1 | 43* | 17 | 59* | 39 | 32 | 17
CSc1ccc(CNCC2CCCO2)cc1 (configuration not stated) | -4 | -2 | -2 | -4 | 8 | .
COc1ccc(N(CC(=O)NC2CCCC2)C(=O)Cn2nnc(-c3ccc(F)cc3)n2)cc1 | -7 | 19 | -3 | 9 | -6 | .
COc1ccc(/C=C/C(=O)c2ccccc2)cc1Cn1nnc2ccccc21 | 59* | 39 | -7 | 46 | 6 | 45*
N#C/C(=C/c1ccc(N2CCCCCC2)o1)c1ccc(Cl)cc1 | 47* | 39 | 33 | 48 | 35 | 28
O=P(C(=NCCO)NO)(N1CCOCC1)N1CCOCC1 | -27 | -3 | -4 | -13 | 13 | .
COc1ccc(-n2c(CNc3ccc(C)cc3)nnc2SCc2ccccc2)cc1 | 43* | 26 | 7 | 48 | 0 | 34*
CCOc1cc(C2C(C#N)=C(N)OC(C)=C2C(C)=O)c(Br)c(Br)c1OC(C)C (configuration not stated) | 46* | 5 | 2 | 45 | 21 | 27
Clc1ccc(-c2nc3cnccn3c2Nc2ccc3c(c2)OCO3)cc1 | 45* | 26 | 4 | 49 | 2 | 35*
Cc1noc(C)c1COc1ccccc1C(=O)N(C)Cc1ccc(C(C)(C)C)cc1 | 42* | 17 | . | 49 | -2 | 20
Cc1cccc(NC(=S)NC(=O)c2ccc(Br)o2)c1C | -4 | -2 | 2 | -1 | 45 | .
CCN1C(=O)C(CC(=O)Nc2ccc(OC)cc2)N(CCc2ccc(OC)cc2)C1=S (configuration not stated) | 47* | 5 | 13 | 48 | 7 | 32*
Clc1ccc(-c2nc3cnccn3c2NC2CCCC2)cc1 | 50* | 23 | 2 | 30 | 13 | 23
CNC(=S)N/N=C(\C)c1ccccc1 | 22 | 18 | -3 | 16 | 6 | .
Cn1c(=O)c2c(nc(SCC(=O)NCc3ccc4c(c3)OCO4)n2Cc2ccc(Cl)cc2)n(C)c1=O | 41* | 23 | -20 | 13 | 3 | 5
Cc1nc(NS(=O)(=O)c2cccs2)c2c3c(sc2n1)CCC3 | 44* | 26 | 5 | 43 | 8 | 29*
O=c1[nH]c(NNC(=S)NCc2ccccc2)nc2c1C1(CCCCC1)Cc1ccccc1-2 | 43* | 32 | 101* | 21 | 4 | 30
COC(CN(C(=O)CCl)C(C(=O)NC1CCCCC1)c1ccccc1C)OC (configuration not stated) | 43* | 39 | 6 | 36 | 10 | 32*
CCNC(=S)NNC(=O)c1cc(-c2cccnc2)nc2ccccc12 | 55* | 34 | 20 | 45 | 10 | 41*
CC(C)Nc1ncnc2c1cnn2Cc1ccc(Cl)cc1 | 43* | 16 | -1 | 23 | 12 | 16
COc1cccc2cc(C(=O)OCc3ccccc3)c(=O)oc12 | 42* | 24 | -11 | 45 | 18 | 23
COCCn1c(SCC(=O)Nc2ccc(OC)c(S(N)(=O)=O)c2)nc2ccccc2c1=O | 5 | 13 | -14 | 1 | -8 | .
COc1ccc(-c2cnn3c4c(c(C)nc23)CCN4C(C)C)cc1OC | 43* | 15 | 1 | -2 | 13 | 25
COC(=O)c1cc(S(=O)(=O)N2CCN(c3cccc(C)c3C)CC2)c[nH]1 | 51* | 31 | -5 | 26 | -9 | 30*
SMILES | tim10-1 inh | TIM10 inh | SKKanGAS inh | tim23-1 inh | NALP3 yeast inh | tim10-1 conf
O=[N+]([O-])c1ccccc1N/N=C/c1c[nH]c2ccccc12 | 69* | 33 | 12 | 33 | 37 | 57*
c1ccc(-c2nnc(C(c3ccccc3)c3ccccc3)o2)cc1 | 10 | 0 | 4 | 20 | 9 | .
CC[n+]1c(/C=C2/C=C(C)CC(C)(C)C2)sc2ccc(OC)cc21 | 29 | 34 | 3 | 30 | 15 | .
CCc1c(C)[nH]c2ccc(OC)cc2c1=S | 46* | 16 | . | 24 | 15 | 36*
CSCCC(=O)N1CCCC(CNC(=O)c2ccc(-c3ccccc3)cc2)C1 (configuration not stated) | 40* | 23 | -11 | 33 | 11 | 28
O=C(CO/N=C/c1cccc([N+](=O)[O-])c1)Nc1ccc2ccccc2c1 | 45* | 9 | 5 | 16 | 23 | 24
Cc1ccc(C(=O)Nc2ccc(S(=O)(=O)N3CCc4ccccc4C3)cc2)o1 | 18 | 12 | 9 | 14 | 13 | .
Cc1ccc(NC(=O)CSc2n[nH]c(=O)n2C2CC2)cc1S(=O)(=O)N1CCOCC1 | -6 | 1 | -9 | 7 | 15 | .
O=S(=O)(Nc1ccc2c(c1)oc1ccccc12)N1CCCC1 | 48* | 39 | -7 | 22 | 12 | 27
C=CCn1c(O)c(C2=c3ccccc3=NC2=O)c2ccccc21 | -146 | 12 | 6 | -2 | 30 | .
CN(C)C(=O)c1ccc(NC(=O)CN2CCc3cc4c(cc3C2)OCCCO4)cc1 | 13 | -1 | -1 | 5 | 9 | .
COc1ccc(COC(=O)CNC(=O)C2CCCCC2)cc1F | 0 | -7 | . | 11 | 1 | .
O=C(COC(=O)c1cccc(O)c1)Nc1ccc(N2CCOCC2)cc1 | -15 | 2 | . | -12 | 19 | .
CC(C)Oc1ccc(Cc2cnc(=S)[nH]c2N)cc1 | -5 | 2 | -2 | -1 | 16 | .
O=C(NC(=S)N1CCCc2ccccc21)c1ccco1 | 11 | 21 | -3 | 7 | 22 | .
CCOC(=O)C1CCCN(C2CC(=O)N(c3ccccc3)C2=O)C1 (configuration not stated) | 34 | 4 | 1 | 25 | 17 | .
Cc1ccc(SCCN2CCC(C(C)(C)C)CCC2=O)cc1 (configuration not stated) | 45* | 21 | 8 | 38 | 7 | 30
Cc1nc(SCC(=O)N2CCN(c3ccccc3)CC2)c2oc3ccccc3c2n1 | 48* | 31 | 14 | 40 | 43 | 43*
COc1ccccc1CNC(=O)[C@H](Cc1c[nH]c2ccccc12)NC(=O)[C@@H]1Cc2ccccc2CN1 | -2 | 2 | 10 | -3 | -3 | .
